Sampled rows, rich in hits. Any-hit rate of the full collection: about 3.7%.
UGM FP inh – Mtb UDP-galactopyranose mutase inhibition. 0.06% of 320,000 active. inhibition, % at 10 µM. P9WIQ1. AID 504406. purified UGM, fluorescence polarization probe displacement; in the data active = inhibition above about 10%, passing the limit was not always enough
Rv3671c inh – inhibitors of M. tuberculosis serine protease Rv3671c. AID 2606. 0.048% of 320,000 active. inhibition, % at 5.96 µM. P9WHR9; in the data active = inhibition above about 38%;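 note: extracellular domain of Rv3671c used as enzyme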
Target sequence (P9WHR9 whole entry, looked up, the tested form may be a part): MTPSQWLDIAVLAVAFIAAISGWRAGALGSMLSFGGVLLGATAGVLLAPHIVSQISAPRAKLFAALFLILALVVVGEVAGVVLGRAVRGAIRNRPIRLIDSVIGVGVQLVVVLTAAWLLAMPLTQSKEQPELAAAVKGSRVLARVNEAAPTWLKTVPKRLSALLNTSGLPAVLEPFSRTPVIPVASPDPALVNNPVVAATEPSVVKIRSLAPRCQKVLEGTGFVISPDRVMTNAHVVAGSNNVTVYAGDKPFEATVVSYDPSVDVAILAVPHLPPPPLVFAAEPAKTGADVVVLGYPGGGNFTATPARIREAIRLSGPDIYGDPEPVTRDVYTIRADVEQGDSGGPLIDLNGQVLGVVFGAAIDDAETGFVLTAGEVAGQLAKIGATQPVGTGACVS
GDH-TPI counter-1 – inhibits GDH-TPI coupling enzymes, artifact for Mtb FBA screen. GDH-TPI coupled enzyme counterscreen, NADH absorbance. inhibition, % at 4.8 µM. 1.2% of 360,000 active; in the data active = inhibition above about 30%
Mtb bLac sens – beta-lactam sensitization of Mtb H37Rv; inhibition, % at 25 µM; AID 434955; M. tuberculosis H37Rv growth with meropenem, percent inhibition; 0.27% of 330,000 active;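 note: growth measured after seven days incubation then overnight dye step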
FBA Mtb inh – Mtb fructose-bisphosphate aldolase inhibition; P9WQA3; purified M. tuberculosis FBA, fluorescence read-out; inhibition, % at 1 µM; 2.3% of 360,000 active; AID 588726; in the data active = inhibition above about 27%
FadD28 FP inh – M. tuberculosis FadD28 bisubstrate binding inhibition; inhibition, % at 12.5 µM; 0.22% of 360,000 active; FadD28 bisubstrate probe binding, fluorescence polarization; in the data active = inhibition above about 8.5%, passing the limit was not always enough
Mtb FBA inh conf – Mtb FBA inhibition, confirmed | inhibition, % at 1 µM | shares compounds with FBA Mtb inh | purified M. tuberculosis FBA, fluorescence read-out | 78% of 5,600 active; in the data active = inhibition above about 27%
GDH-TPI counter-2 – counter-screen for M. tuberculosis FBA inhibitors: GDH-TPI coupled enzyme inhibition; shares compounds with FBA Mtb inh; GDH-TPI coupled enzyme counterscreen, fluorescence; inhibition, % at 1 µM; 81% of 5,600 active; in the data active = inhibition above about 10%
GDH-TPI DR – inhibits GDH-TPI coupling enzymes in dose response; shares compounds with FBA Mtb inh; GDH-TPI coupled enzyme assay, fluorescence, artifact counterscreen; IC50, µM; 79% of 170 active
Hits are given with their value; 0 = inactive; - = not tested or not shown; + = active, no number. Unless noted, the rule behind the calls is not given here.

SMILES | UGM FP inh | Rv3671c inh | GDH-TPI counter-1 | Mtb bLac sens | FBA Mtb inh | FadD28 FP inh | Mtb FBA inh conf | GDH-TPI counter-2 | others
Cn1nc(/C=C/c2ccccc2)ccc1=O | 0 | 0 | 0 | 0 | 31 | 0 | 64 | 56
CN(C)CCCn1c2c3ccccc3ccc2c2oc(=O)c3ccccc3c21 | - | - | 0 | - | 27 | 0 | + | +
CC1(C)Cc2c(C#N)c(N3CCN(C(=O)c4ccccc4)CC3)nc(Cc3ccccc3)c2CO1 | 0 | 0 | 0 | 0 | 0 | 0 | - | -
Cc1ccc(-c2nnc(-c3cccnc3)o2)cc1 | 0 | 0 | 0 | 0 | 0 | 0 | - | -
COc1ccc(-c2cn3ccc4ccccc4c3n2)cc1 | 0 | 0 | 0 | 0 | 44.0 | 0 | 0 | 0
COc1ccc2[nH]c(=O)c(CN(C(=O)c3ccccn3)C3CCCCC3)cc2c1 | 0 | 0 | 0 | 0 | 0 | 0 | - | -
CC(C)=NNc1ncnc2nc[nH]c12 | - | - | 0 | - | 0 | 0 | - | -
Cc1cn2c(nc(=O)c3cccnc32)s1 | 0 | 0 | 0 | 0 | 36 | 0 | 107 | 87
CCN(CC)CCN(Cc1cc2cc3c(cc2[nH]c1=O)OCO3)C(=S)NCc1ccco1 | 0 | 0 | 0 | 0 | 35.4 | 0 | 0 | 0
CN(C)c1ccc(/C=N/N=C2/SC(CC(=O)O)C(=O)N2c2ccc(O)cc2)cc1 (stereo unspecified) | 0 | 0 | 0 | 0 | 0 | 0 | - | -
O=C1CCCCC1Oc1ccc2ccc(=O)oc2c1 (stereo unspecified) | 0 | 0 | 0 | 0 | 58 | 0 | + | 174
Cc1nc(-c2cn[nH]c2)c2cc(C)oc2n1 | 0 | 0 | 0 | 0 | 27 | 0 | 134 | 110
CCOC(=O)N1CCC2(CC1)NC(=O)c1ccccc1N2 | - | - | 0 | - | 85 | 0 | 37 | 25
COc1ccccc1NC(=O)c1cccc(S(=O)(=O)N2CCN(c3ccccc3)CC2)c1 | 0 | 0 | 0 | 0 | 0 | 0 | - | -
COc1ccc(-c2oc3ccc(-c4cc(OC)c(OC)c(OC)c4)cc3c2C#Cc2ccccn2)cc1 | 0 | 0 | 0 | 0 | 0 | 0 | - | -
CCc1cc2c3c(c(=O)oc2cc1OCC(=O)OC)CCCC3 | 0 | 0 | 0 | 0 | 54 | 0 | 48 | 31
c1ccc2c(NCC3CCCO3)nc(N3CCOCC3)nc2c1 (stereo unspecified) | 0 | 0 | 0 | 0 | 64.4 | 0 | 175.7 | 132.2
CN(CC1CCCN(CCc2ccc(F)cc2)C1)C(=O)CCC(F)(F)F (stereo unspecified) | 0 | 0 | 0 | 0 | 0 | 0 | - | -
CC1Cc2ccccc2N1C(=O)CSc1ccccn1 (stereo unspecified) | - | - | 0 | - | 0 | 0 | - | -
O=C(c1cccs1)N1CCN(c2ccc([N+](=O)[O-])cc2F)CC1 | 0 | 0 | 0 | 0 | 0 | 0 | - | -
O=C(CCN1C(=O)c2cccc3cccc(c23)C1=O)NCc1cccnc1 | 0 | 0 | 0 | 0 | 35 | 0 | 0 | 0
C[C@@H](O)CNC(=O)c1[nH]cnc1C(=O)N[C@H](C)c1ccccc1 | - | - | 0 | - | 0 | 0 | - | -
c1cncc(-c2nnc(-c3cccs3)o2)c1 | 0 | 0 | 0 | 0 | 51.1 | 0 | 70.2 | 47.1
C=CCn1c(SCC(=O)Nc2nncs2)nnc1-c1ccco1 | 0 | 0 | 0 | 0 | 75 | 0 | + | +
CCc1sc(C(=O)NNC(=O)c2cncc(Br)c2)cc1C | 0 | 0 | 0 | 0 | 0 | 0 | - | -
COc1cc2cc(CN(Cc3nnnn3Cc3ccccc3)CC3CCCO3)c(=O)[nH]c2cc1OC (stereo unspecified) | - | - | 0 | - | 35 | 0 | 136 | 144
Brc1cccc(-c2nc3c4ccccc4ccn3c2Cc2ccccc2)c1 | - | - | - | - | 0 | 0 | - | -
COc1cc2cc(CN(C(=O)NC3CCCCC3)C3CCCC3)c(=O)[nH]c2cc1OC | 0 | 0 | 0 | 0 | 0 | 0 | - | -
O=c1c(OCc2ccccc2)cccn1Cc1ccccc1 | - | - | 0 | - | 0 | 0 | - | -
O=C(N/N=C/c1cc(Cl)ccc1O)c1ccc(Br)cc1 | 0 | 0 | 0 | 0 | 27 | 0 | 78 | 57
